42 sequences from article PMC7819943, “Rice protein-binding microarrays: a tool to detect cis-acting elements near promoter regions in rice” can be followed below.

In all, about 68,000 sequences were measured (“fluorescence intensity (a.u.)”: median about 9,100, highest 2% from about 16,000 on). What follows is part of a selection rich in the highest values, with near analogues and random picks from the rest.

Chain of OsWRKY34 (Q0JBA9 entry or part of it): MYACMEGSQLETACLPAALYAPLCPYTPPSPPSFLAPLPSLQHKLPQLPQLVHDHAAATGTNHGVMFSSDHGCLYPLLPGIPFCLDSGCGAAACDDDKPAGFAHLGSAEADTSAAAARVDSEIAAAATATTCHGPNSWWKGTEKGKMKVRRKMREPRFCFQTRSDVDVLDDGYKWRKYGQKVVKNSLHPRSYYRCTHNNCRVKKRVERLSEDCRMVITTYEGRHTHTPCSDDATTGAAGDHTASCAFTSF

The test concerns the target OsWRKY34 (Oryza sativa, UniProt Q0JBA9 1-250). Put plainly: protein-binding microarray (RPBM); PBS, 2% BSA, 51.3 ng/ul salmon testes DNA, 50 uM zinc acetate, 200 nM TF, 25 C, 1 h; high values mean tight binding. Conditions: protein: recombinant; tags: N-terminal polyhistidine and DsRed monomer fusion (pET32a); label: CyDye5-dUTP incorporated in the synthesized complementary strand; 3' TTTTT single-stranded linker to array surface; dsDNA, one strand shown. An outline of the steps:
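In PBS with 2% BSA, salmon testes DNA and 50 µM zinc acetate, 200 nM protein was incubated on a custom Agilent array at 25 °C for 1 h and then washed off. The array had been made double-stranded by primer extension with Cy5-dUTP and blocked with 2% BSA. The proteins were transcription factors fused N-terminally to polyhistidine and DsRed, expressed in E. coli BL21-CodonPlus and purified on Ni–NTA. The binding signal is per-feature fluorescence intensity (arbitrary units) from an Axon 4000B scanner.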
“GGCGATCCGGCTTAACTACTTTGTTTGTTTCTCTGTGCAACGGAGTCACCTAGTGCAG”: the binding signal is 8480 fluorescence intensity (a.u.). Turning to “ACCTCTTCCTCGACGCCGCCGCCGACCACCACCCCGCCGGCGGAGTCACCTAGTGCAG”, the binding signal is 8670 fluorescence intensity (a.u.).

Turning to “GACGGCGACCGAAGGGGACAAGGAGGCGGGGCGGGGCGGCCGGAGTCACCTAGTGCAG”, the binding signal was 14000 fluorescence intensity (a.u.). To “GGCCCCACGTTTCATCCTCACGACCGTGTCCAACCCAGGGCGGAGTCACCTAGTGCAG” belongs 10300 fluorescence intensity (a.u.); to “GGTTAGGTGGCATTTGAATTTAAAACGTATATGTGGACTCCGGAGTCACCTAGTGCAG”, 13900 fluorescence intensity (a.u.). As for “GCTTTTTTTTTTTCTTTCTTTCTTTTTCCCCTTCGGCTTCCGGAGTCACCTAGTGCAG”, the figure is 12500 fluorescence intensity (a.u.); as for “GTTGCAGGGTGGGGATTGTTAAATTTATTGTTTGGCTGGACGGAGTCACCTAGTGCAG”, 16600 fluorescence intensity (a.u.); as for “GAAAATCTGTGGGAGGGGAGGGGAGGGGACGAGGGGACAGCGGAGTCACCTAGTGCAG”, 19000 fluorescence intensity (a.u.). As for “AATGGTGCAATACAATTTCAAGCGTATCACTGTTGTTCCTCGGAGTCACCTAGTGCAG”, the figure is 9720 fluorescence intensity (a.u.); as for “CTAGTTTTGGTCTTGTGATAGGTTATTTGCTTACGATTATCGGAGTCACCTAGTGCAG”, 9430 fluorescence intensity (a.u.); as for “GTTTGTAACGTATTTTAGCTCGCTTTATAACGGGGCAGTTCGGAGTCACCTAGTGCAG”, 8160 fluorescence intensity (a.u.).

As to “TTGTCTTCCTTTGTTTCGACTGGTCCAGTTTCGTCCTCTCCGGAGTCACCTAGTGCAG”, the binding signal was 10300 fluorescence intensity (a.u.).

Take “ATCCGATTTTTTTTCGCAATCTCCGAAATTTCACTTCTATCGGAGTCACCTAGTGCAG”: the binding signal is 11200 fluorescence intensity (a.u.). To “GAACACGATGACATCGGATCGGGTCGGTTTCTCTCTTGCTCGGAGTCACCTAGTGCAG” belongs 9010 fluorescence intensity (a.u.); to “GCTTCAAACTCGAGCTTCTACCAGTACCAGCTACCAGGTGCGGAGTCACCTAGTGCAG”, 8190 fluorescence intensity (a.u.). For the sequence “CGTATTTTAATATATGACGCCCGCCGTTGACTTTTTGTCTCGGAGTCACCTAGTGCAG”, the binding signal was 27800 fluorescence intensity (a.u.).

For the sequence “TTATTTCCGCAAATCGTTCGCTATCCGGTATATTTTTGCACGGAGTCACCTAGTGCAG”, the binding signal was 17300 fluorescence intensity (a.u.). To “CGCCGTTGACTTTTTTAAAAATGTTTGACCGTTCCTCTTACGGAGTCACCTAGTGCAG” belongs 20900 fluorescence intensity (a.u.); to “TGCCTGTAGTGGCGGTTGGGGATGCGGATAAGGCGAGGGGCGGAGTCACCTAGTGCAG”, 14500 fluorescence intensity (a.u.).

With “ACTAAACTCTGCCTTCATCATATTCCCAGCTGGTAACTCTCGGAGTCACCTAGTGCAG”, the binding signal was 10300 fluorescence intensity (a.u.). To “TCATCATGTGACCGACCACCGCATCCTCAGTTGACCCAGTCGGAGTCACCTAGTGCAG” belongs 8640 fluorescence intensity (a.u.). To “GGTTGTGTTCTTGTTGGCGAGGAGGAGAGAGGGGTGGGGTCGGAGTCACCTAGTGCAG” belongs 14700 fluorescence intensity (a.u.); to “TGCTAAACCTGTGGTGTTAAATCTGGCTGGTTGCCTGTCTCGGAGTCACCTAGTGCAG”, 9280 fluorescence intensity (a.u.); to “CAAGCCGGGCGGGAGCCGTGGCGGCGGCCGGGCGGGCGGGCGGAGTCACCTAGTGCAG”, 8260 fluorescence intensity (a.u.). For “GTGGTGGAGGAGGAGGAGGAGGATGAGGAGGAAGCGGCTGCGGAGTCACCTAGTGCAG”, the binding signal was 8570 fluorescence intensity (a.u.). As for “TCTCACTCTCTCACACACACACTCTCTCTCTCTGCTAGCTCGGAGTCACCTAGTGCAG”, the figure is 9820 fluorescence intensity (a.u.); as for “CGGTGGACTGGTGGTTTTTGCGGGGTTGCAGAATTTGGTGCGGAGTCACCTAGTGCAG”, 9390 fluorescence intensity (a.u.). As for “TTTCTTTGTTGTCTCACTTTCCCTTTTTCCACTTCTTTTTCGGAGTCACCTAGTGCAG”, the figure is 11700 fluorescence intensity (a.u.); as for “CCACCAGCGATTTGGCCCGATCTCATCCCACCAGCGATTTCGGAGTCACCTAGTGCAG”, 8430 fluorescence intensity (a.u.). As for “GAATTAAACTTTGCATGGTTTCTGTTTGGTCAAACTTCTCCGGAGTCACCTAGTGCAG”, the figure is 9130 fluorescence intensity (a.u.); as for “GGTGCGTGTTCGGGATGGGGTTCGGGTTCAATTTCAGGTTCGGAGTCACCTAGTGCAG”, 16700 fluorescence intensity (a.u.); as for “TCTGTGTTGGCGAGAGTTGGTGTCTGGAATTGGGCTTGGTCGGAGTCACCTAGTGCAG”, 9200 fluorescence intensity (a.u.). In the case of “CCTAGACCCCTTCTCACGCCGCCAGCCCGTCACACCGAGTCGGAGTCACCTAGTGCAG”, the binding signal is 8790 fluorescence intensity (a.u.).

As for “ATCCCGGCCTGCTCTTGCGCTTTGACTTTTTGTAGAGTTTCGGAGTCACCTAGTGCAG”, the binding signal was 18200 fluorescence intensity (a.u.). On to “CTAAATTGTATTTCTATATGGACTTTGCTTTTTCTTTTTCCGGAGTCACCTAGTGCAG”, for which the binding signal was 10900 fluorescence intensity (a.u.). Regarding “AATGTTTGGGTTCGAATTTAGTGGGTGGGTTTGGAGTTTGCGGAGTCACCTAGTGCAG”, the binding signal is 12800 fluorescence intensity (a.u.).

In the case of “CAGAGTGCAAGCCAATCATCGCCACCACGCTACGCTACACCGGAGTCACCTAGTGCAG”, the binding signal was 8130 fluorescence intensity (a.u.). As for “CAAATTACTACTACCTCCGTCCCAAAATAATTGCATTTCTCGGAGTCACCTAGTGCAG”, the figure is 8950 fluorescence intensity (a.u.); as for “ATTGCCGTTTATATTTGGTCAAATTTAAACGTTTTCTTTTCGGAGTCACCTAGTGCAG”, 8020 fluorescence intensity (a.u.). As for “GAATCATGTGCTATCTCGTTAATTATCTGCTCTTTTAGCTCGGAGTCACCTAGTGCAG”, the figure is 9000 fluorescence intensity (a.u.); as for “GGCGCCGGGGTGGGGTGGTGCTGGAGCCACCGGAGGAGCGCGGAGTCACCTAGTGCAG”, 9730 fluorescence intensity (a.u.); as for “AATGTATGACGCCGTTGACTTTTTATCAAACGTTTGACCACGGAGTCACCTAGTGCAG”, 34800 fluorescence intensity (a.u.).
